Test in all cases: NCI-60 one-dose screen, 48 h (100 = growth as untreated, 0 = no growth, -100 = all killed)
One test has as its system HCT-15 colon. The settings on record: 10 µM unless noted.
The next test has as its system HT29 colon. To be noted: 10 µM unless noted.
A further test relates to SNB-19 CNS. To be noted: 10 µM unless noted.
The next test relates to U251 CNS. To be noted: 10 µM unless noted.
A further test has as its system PC-3 prostate. The settings on record: 10 µM unless noted.
Another test deals with SK-MEL-5 melanoma. To be noted: 10 µM unless noted.
Another test relates to UACC-62 melanoma. To be noted: 10 µM unless noted.
In a further test the test system is LOX IMVI melanoma. The settings on record: 10 µM unless noted.
In another test the test system is SK-MEL-28 melanoma. The settings on record: 10 µM unless noted.
In the next test the test system is SK-MEL-2 melanoma. To be noted: 10 µM unless noted.
The test system of the next test is EKVX NSCLC. The settings on record: 10 µM unless noted.
Another test relates to SN12C renal. The settings on record: 10 µM unless noted.
The next test deals with UO-31 renal. The settings on record: 10 µM unless noted.
The test system of another test is TK-10 renal. To be noted: 10 µM unless noted.
For a further test, the system named is ACHN renal. The settings on record: 10 µM unless noted.
The next test has as its system CAKI-1 renal. To be noted: 10 µM unless noted.
The next test concerns A498 renal. The settings on record: 10 µM unless noted.
In the next test the test system is CCRF-CEM leukemia. The settings on record: 10 µM unless noted.
The test system of the next test is MOLT-4 leukemia. To be noted: 10 µM unless noted.
The next test deals with SNB-75 CNS. The settings on record: 10 µM.

The results in this text go back to PubChem BioAssay (NCI).

The structures appear in SMILES notation. Compounds without any hit were thinned out: in the full panel of roughly 83,000, 20% have a hit.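 Compound tested at a single concentration for 48 hours in 96-well plates; a percent growth value below 10 was scored as active.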 Values without a mark were called inactive. Calls of active or inactive are those of the source.

Take `Cc1cc(N)n(S(=O)(=O)c2oc(-c3ccccc3)nc2C#N)n1`: the growth is 61.8% with HCT-15 colon; 90.4% in the test with HT29 colon; 93.1% in the test on SNB-19 CNS; 86.7% in the test on U251 CNS; 100% in the test with PC-3 prostate; 100% in the test with SK-MEL-5 melanoma. The growth with UACC-62 melanoma is 90.8%; in the test with LOX IMVI melanoma, 68.2%; in the test on SK-MEL-28 melanoma, 106%; in the test on SK-MEL-2 melanoma, 89.7%; with EKVX NSCLC it was 84.7%; in the test on SN12C renal, 83.9%. Also, the growth in the test on UO-31 renal was 80.6%; in the test with TK-10 renal, 99.1%; with ACHN renal, 5.25% (active); in the test with CAKI-1 renal it was -49.4% (active); with A498 renal, 128%; in the test with CCRF-CEM leukemia it was 7.83% (active). In the test on MOLT-4 leukemia, the growth is 0.904% (active).

As for `O=C1/C(=C/c2ccccc2)CN(C(=O)CCN2CCC(=NO)CC2)C/C1=C\c1ccccc1`, the growth was -42.7% (active) in the test with HCT-15 colon; -81% (active) with HT29 colon; -18.6% (active) with SNB-19 CNS; -52.7% (active) in the test on U251 CNS; -7.51% (active) in the test with PC-3 prostate; -59.2% (active) in the test on SK-MEL-5 melanoma. The growth with UACC-62 melanoma is -59.7% (active); with LOX IMVI melanoma it was -90.7% (active); in the test on SK-MEL-28 melanoma it was -27.4% (active); in the test on SK-MEL-2 melanoma, 55.2%; with EKVX NSCLC, 1.08% (active); with SN12C renal it was -18.6% (active). The growth was -84% (active) with UO-31 renal; 0.636% (active) in the test with TK-10 renal; -11% (active) with ACHN renal; -6.16% (active) in the test with CAKI-1 renal; 80% in the test with A498 renal; -2.62% (active) with CCRF-CEM leukemia. Besides, the growth with MOLT-4 leukemia was 8.95% (active).

As for `O=c1ccn(-c2ncnc3nc[nH]c23)cc1`, the growth with HCT-15 colon is 102%; with HT29 colon it was 109%; in the test on SNB-75 CNS it was 80.6%; with SNB-19 CNS, 98.4%; in the test on U251 CNS, 95.5%; with PC-3 prostate, 96.6%. The growth in the test with SK-MEL-5 melanoma is 114%; with UACC-62 melanoma, 92.8%; with LOX IMVI melanoma, 96.3%; in the test with SK-MEL-28 melanoma, 94.6%; with SK-MEL-2 melanoma, 90.9%; in the test on EKVX NSCLC, 91.4%. The growth was 90.3% in the test with SN12C renal; 67% in the test on UO-31 renal; 86.4% in the test on TK-10 renal; 99.3% in the test on ACHN renal; 74.6% with CAKI-1 renal; 87.6% in the test on A498 renal. Further, the results for the growth in the test with CCRF-CEM leukemia and in the test on MOLT-4 leukemia were 89.7% and 96%, respectively.

Regarding `Cc1nn(-c2ccc(Cl)cc2)c2ncnc(N/N=C/c3cccc([N+](=O)[O-])c3)c12`, the growth in the test on HCT-15 colon was 100%; with HT29 colon it was 90.7%; in the test with SNB-75 CNS it was 99.2%; in the test with SNB-19 CNS it was 96.4%; with U251 CNS it was 82.3%; with PC-3 prostate, 39%. Besides, the growth is 109% in the test with UACC-62 melanoma; 93.4% in the test on LOX IMVI melanoma; 105% in the test with SK-MEL-28 melanoma; 99% in the test with SK-MEL-2 melanoma; 84% in the test with EKVX NSCLC; 101% with SN12C renal. The growth with UO-31 renal was 72.3%; in the test on TK-10 renal it was 93.3%; in the test with ACHN renal it was 108%; with CAKI-1 renal it was 76.4%; with A498 renal, 85.5%; in the test with CCRF-CEM leukemia, 20.5%. Also, the growth in the test on MOLT-4 leukemia is 15.4%.

In the case of `O=C(O)c1cn(C2CC2)c2cc(N3CCN(C(=O)/C=C/c4ccc(Cl)cc4)CC3)c(F)cc2c1=O`, the growth with HCT-15 colon is 51.6%; in the test on HT29 colon it was 82.1%; in the test with SNB-19 CNS, 82.8%; in the test with U251 CNS, 77.7%; in the test with PC-3 prostate, 72.6%; in the test with SK-MEL-5 melanoma, 64.8%. The growth in the test on UACC-62 melanoma was 61.7%; in the test with LOX IMVI melanoma, 22%; in the test with SK-MEL-28 melanoma it was 66.5%; in the test with SK-MEL-2 melanoma, 98.8%; with EKVX NSCLC it was 80.4%; with SN12C renal, 70.5%. Further, the growth with UO-31 renal is -62.8% (active); with TK-10 renal, 105%; in the test with ACHN renal, 76.7%; in the test with CAKI-1 renal, 73.8%; with A498 renal, 29%.

For `C1=Cc2ccccc2N(c2nnc(-c3ccccc3)o2)c2ccccc21`, the growth in the test with HCT-15 colon is 45.8%; in the test on HT29 colon, 102%; with SNB-19 CNS, 96.7%; in the test on U251 CNS, 66.8%; in the test on PC-3 prostate it was 60.6%; with SK-MEL-5 melanoma, 72%. In addition, the growth in the test with UACC-62 melanoma was 86.4%; in the test on LOX IMVI melanoma, 79.9%; with SK-MEL-28 melanoma it was 98.2%; in the test with SK-MEL-2 melanoma, 108%; in the test on EKVX NSCLC, 94.3%; in the test with SN12C renal, 96.2%. For the same compound, the growth was 83.9% with UO-31 renal; 114% with TK-10 renal; 95.1% in the test on ACHN renal; 83.3% in the test on CAKI-1 renal; 80% in the test on A498 renal; 73.9% in the test on CCRF-CEM leukemia. For the same compound, the growth in the test with MOLT-4 leukemia was 83.5%.

With `CCN(CC)CCC(CNc1ccnc2cc(Cl)ccc12)c1ccc(Cl)cc1` (stereo unspecified), the growth is -9.14% (active) in the test with HCT-15 colon; -4.66% (active) in the test with HT29 colon; 10.7% with SNB-19 CNS; -61% (active) with U251 CNS; 36.9% with PC-3 prostate; -96.3% (active) in the test on SK-MEL-5 melanoma. The growth with UACC-62 melanoma is -74.5% (active); in the test on LOX IMVI melanoma, -1.91% (active); in the test with SK-MEL-28 melanoma, -91.8% (active); in the test with SK-MEL-2 melanoma it was -75.7% (active); in the test with EKVX NSCLC, 67.4%; with SN12C renal it was 42.2%. Moreover, the growth was -84.7% (active) in the test on UO-31 renal; -8.87% (active) with TK-10 renal; -74.5% (active) in the test with ACHN renal; -40.3% (active) in the test on CAKI-1 renal; 0.939% (active) in the test on A498 renal; 3.11% (active) in the test on CCRF-CEM leukemia. In the test with MOLT-4 leukemia, the growth is 7.05% (active).

In the case of `O=C(CSc1nc2ccccc2[nH]1)c1ccc(N2CCOCC2)cc1`, the growth was 99.4% with HCT-15 colon; 113% in the test with HT29 colon; 98.7% in the test with SNB-19 CNS; 103% with U251 CNS; 100% in the test with PC-3 prostate; 105% in the test on SK-MEL-5 melanoma. Besides, the growth in the test with UACC-62 melanoma was 97.1%; in the test with LOX IMVI melanoma, 94.8%; in the test with SK-MEL-28 melanoma it was 114%; with SK-MEL-2 melanoma, 113%; in the test on EKVX NSCLC, 80.4%; in the test on SN12C renal it was 105%. The growth with UO-31 renal was 85.5%; with TK-10 renal, 118%; in the test on ACHN renal it was 105%; with CAKI-1 renal it was 99%; in the test with A498 renal it was 85.8%; in the test on CCRF-CEM leukemia, 103%. Also, in the test with MOLT-4 leukemia, the growth is 135%.
